This passage reports growth results from PubChem BioAssay (NCI).

This is part of a sample that, as a whole, favours compounds with a hit. Of some 83,000 tested, about 20% had one in any assay.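 Treatment: one concentration, 48 hours, 96-well format. Scoring: percent growth, with anything below 10 considered active.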 Values without a mark were called inactive. The source made the active and inactive calls.

The first assay deals with UO-31 renal. Description: NCI-60 one-dose screen, 48 h (100 = growth as untreated, 0 = no growth, -100 = all killed). Particulars: 10 µM unless noted.
Consider `Nc1ccc(S(=O)(=O)c2ccc(NO)cc2)cc1`, for which the growth is 84.2%.
Same read-out and setting: the figure for `COc1cc(NC(C)CCCN)c2nccc(C)c2c1OC` (stereo not given) is 89.5%.
For `CCCC(=O)NNc1[nH]c(-c2cc(OC)c(OC)c(OC)c2)cc1C(=O)OCC`, the growth is 88.7%.
On to `CC(C)OC(=O)c1ccc2n1CCCc1cnc(Nc3ccccc3)nc1-2`, for which the growth was 64.2%.
On to `COC(=O)c1ccc2[nH]c(O)c(C(=Nc3ccc(N(C)C(=O)CN4CCN(C)CC4)cc3)c3ccc(OC)cc3)c2c1`, for which the growth was 14.3%.
Regarding `CC(=O)c1cc(Nc2cc(C)nc(N)n2)cc(C(C)=O)c1`, the growth was 92.7%.
As for `CCOC(=O)C1=C(C(F)(F)F)NC(=S)NC1CN1C(=O)c2ccccc2C1=O` (stereo not given), the growth is 98.1%.
With `CC(C)OC(=O)[C@H](C)N[P@@](=O)(OC[C@@]1(C)O[C@@H](n2cc(F)c(N)nc2=O)C[C@@H]1O[P@](=O)(N[C@@H](C)C(=O)OC(C)C)Oc1ccccc1)Oc1ccccc1`, the growth was 98.6%.
Turning to `COc1ccc(Cn2cc3c(c2-c2ccccc2)CCc2cnoc2-3)cc1OC`, the growth was 35.3%.
Turning to `CC1C(=O)CCCC1=O`, the growth is 86.7%.
Same read-out and setting: under `Brc1ccc(-c2nc3ccccc3s2)cc1` stands 59.5%; under `O=C(Nc1cccc(Cn2c(=O)[nH]c3ccc(Oc4ncccn4)cc3c2=O)c1)c1ccc(Cl)cc1`, 47.7%.
With `Cc1ccc(S(=O)(=O)Nc2cccc(Cn3c(=O)[nH]c4ccc(Oc5ncccn5)cc4c3=O)c2)cc1`, the growth is 74.2%.
The same measure, in the same setting: the figure for `CC1(C)Oc2cc3oc(=O)ccc3cc2C[C@@H]1OCCOS(=O)(=O)c1ccc(C#N)cc1` is 83.5%.
With `COC1NC(Cl)=C(C#N)C(C#N)(C#N)C1(C)C` (stereo not given), the growth is 85.5%.
On to `COc1ccccc1C(=O)Nc1cccc(-c2cc(=O)c3c(OC)c(OC)c(OC)cc3o2)c1`, for which the growth was 15.3%.
The same measure, in the same setting: under `C=C(NC(=O)[C@H](C(C)C)N(C)c1cccc2[nH]ccc12)C(=O)OC` stands 80.1%.
The same measure, in the same setting: the figure for `Cc1nc2c(nnn2-c2ccccc2)c2nc(-c3ccccc3)oc(=O)c12` is 86.5%; for `CCCCCCCCCC[N+](C)(C)C` it is 72.9%.
On to `CCOC(=O)c1ccc2n1CCCc1cnc(NC(C)=O)nc1-2`, for which the growth was 89.5%.
For the compound `O=S(=O)(O)c1ccc2c(c1)Sc1cc(S(=O)(=O)O)ccc1O2`, the growth was 97%.
For `COc1cc(/C=C/C(=O)c2ccc(F)cc2)ccc1OCCCCOc1cc2c(cc1OC)C(=O)N1CCCC1C=N2` (stereo not given), the growth is -63% (active).
`COC(=O)C(C)[C@H]1CC[C@@H]2[C@]1(C)CC=C1[C@]23C=C[C@]2(C[C@@H](OC(C)=O)CC[C@]12C)C(C(=O)OC)C3C(=O)OC` (stereo not given in full): the growth was 86.7%.
Take `COc1ccc2cnc(N)c(C#Cc3cc(C(=O)Nc4ccc(CN5CCN(C)CC5)c(C(F)(F)F)c4)cnc3C)c2c1`: the growth is -71.8% (active).
Regarding `COc1cccc2c1nc1cccc(OC)c1[n+]2[O-]`, the growth was -0.522% (active).
Regarding `O=C1/C(=N\c2cc(=O)[nH]n2S(=O)(=O)c2ccccc2)Nc2ccccc21`, the growth is 70.8%.
On the same count and under the same terms, under `c1ccc(Nc2ccccn2)cc1` stands 88%; under `COc1ccc(OC)c(Cn2cc3c(c2)-c2oncc2CC3)c1`, 41.9%; under `O=C1C(=O)c2ccccc2C(O)=C1CCCc1ccc(C2CCCC2)cc1`, 45.8%.
With `CCCOC(=O)c1c(C)n(C)c2scc[n+]12`, the growth is 81.3%.
Turning to `COc1cc(-c2nc3c(c(C)nc4c3nnn4-c3ccccc3)c(=O)o2)cc(OC)c1OC`, the growth is 87.9%.
The same measure, in the same setting: the figure for `COC(=O)Nc1nc2ccc(C(=O)c3ccccc3N(C)C3COC3)cc2[nH]1` is 39.9%; for `COc1cc(Cn2ccc3c2-c2oncc2CC3)cc(OC)c1` it is 28.8%.
On to `c1ccc(Nc2ncc3c(n2)-c2cccn2CC3)cc1`, for which the growth was 49.1%.
Still for that read-out and setting: under `N=c1c2c(=O)n3c(nc2nc2sc4ccc(Cl)cc4n12)-c1ccccc1Sc1ccccc1-3` stands -5.37% (active); under `NC(=O)CC(NC(=O)COc1ccc(Cl)cc1Cl)C(=O)O` (stereo not given), 95.6%.
As for `C=C(C)[C@@H]1CC[C@]2(COC(=O)c3ccccc3C(=O)O)CC[C@]3(C)[C@H](CC[C@@H]4[C@@]5(C)CCCNC(C)(C)[C@@H]5CC[C@]43C)[C@@H]12`, the growth is 72.7%.
Take `C/C=C(/C)C(=O)OC1C=C(CO)C(=O)C(OC(=O)/C(C)=C\C)C1C(C)C` (stereo not given): the growth is -100% (active).
As to `CC(=O)OC1CC2C3CCC4C[C@@H](NC(=O)C=C(C)C)CC[C@]4(C)C3CC[C@]2(C)[C@H]1C(C)N(C)C` (stereo not given in full), the growth was 8.5% (active).
Same read-out and setting: under `CC(=O)/C(=C/c1ccc(-c2ccccc2)cc1)C(=O)c1ccccc1` stands 76.3%.

In the next assay the test system is TK-10 renal. The assay is described as above. Particulars: 10 µM unless noted.
As to `Nc1ccc(S(=O)(=O)c2ccc(NO)cc2)cc1`, the growth is 131%.
With `COc1cc(NC(C)CCCN)c2nccc(C)c2c1OC` (stereo not given), the growth was 114%.
Same read-out and setting: under `CCCC(=O)NNc1[nH]c(-c2cc(OC)c(OC)c(OC)c2)cc1C(=O)OCC` stands 74.1%; under `CC(C)OC(=O)c1ccc2n1CCCc1cnc(Nc3ccccc3)nc1-2`, 85.3%; under `COC(=O)c1ccc2[nH]c(O)c(C(=Nc3ccc(N(C)C(=O)CN4CCN(C)CC4)cc3)c3ccc(OC)cc3)c2c1`, 27.6%.
In the case of `CC(=O)c1cc(Nc2cc(C)nc(N)n2)cc(C(C)=O)c1`, the growth was 94.8%.
Turning to `CCOC(=O)C1=C(C(F)(F)F)NC(=S)NC1CN1C(=O)c2ccccc2C1=O` (stereo not given), the growth is 107%.
On the same count and under the same terms, the figure for `CC(C)OC(=O)[C@H](C)N[P@@](=O)(OC[C@@]1(C)O[C@@H](n2cc(F)c(N)nc2=O)C[C@@H]1O[P@](=O)(N[C@@H](C)C(=O)OC(C)C)Oc1ccccc1)Oc1ccccc1` is 101%; for `COc1ccc(Cn2cc3c(c2-c2ccccc2)CCc2cnoc2-3)cc1OC` it is 70.4%; for `CC1C(=O)CCCC1=O` it is 102%.
For `Brc1ccc(-c2nc3ccccc3s2)cc1`, the growth was 142%.
In the case of `O=C(Nc1cccc(Cn2c(=O)[nH]c3ccc(Oc4ncccn4)cc3c2=O)c1)c1ccc(Cl)cc1`, the growth was 58.5%.
Still for that read-out and setting: under `Cc1ccc(S(=O)(=O)Nc2cccc(Cn3c(=O)[nH]c4ccc(Oc5ncccn5)cc4c3=O)c2)cc1` stands 105%; under `CC1(C)Oc2cc3oc(=O)ccc3cc2C[C@@H]1OCCOS(=O)(=O)c1ccc(C#N)cc1`, 101%.
`COC1NC(Cl)=C(C#N)C(C#N)(C#N)C1(C)C` (stereo not given): the growth was 113%.
On to `COc1ccccc1C(=O)Nc1cccc(-c2cc(=O)c3c(OC)c(OC)c(OC)cc3o2)c1`, for which the growth is 53.4%.
For the compound `C=C(NC(=O)[C@H](C(C)C)N(C)c1cccc2[nH]ccc12)C(=O)OC`, the growth was 94.2%.
On to `Cc1nc2c(nnn2-c2ccccc2)c2nc(-c3ccccc3)oc(=O)c12`, for which the growth is 104%.
On to `CCCCCCCCCC[N+](C)(C)C`, for which the growth was -25.1% (active).
As to `CCOC(=O)c1ccc2n1CCCc1cnc(NC(C)=O)nc1-2`, the growth was 107%.
For `O=S(=O)(O)c1ccc2c(c1)Sc1cc(S(=O)(=O)O)ccc1O2`, the growth was 107%.
For the compound `COc1cc(/C=C/C(=O)c2ccc(F)cc2)ccc1OCCCCOc1cc2c(cc1OC)C(=O)N1CCCC1C=N2` (stereo not given), the growth is -16.9% (active).
On the same count and under the same terms, the figure for `COC(=O)C(C)[C@H]1CC[C@@H]2[C@]1(C)CC=C1[C@]23C=C[C@]2(C[C@@H](OC(C)=O)CC[C@]12C)C(C(=O)OC)C3C(=O)OC` (stereo not given in full) is 109%; for `COc1ccc2cnc(N)c(C#Cc3cc(C(=O)Nc4ccc(CN5CCN(C)CC5)c(C(F)(F)F)c4)cnc3C)c2c1` it is 27.4%.
As for `COc1cccc2c1nc1cccc(OC)c1[n+]2[O-]`, the growth is 75.8%.
As to `O=C1/C(=N\c2cc(=O)[nH]n2S(=O)(=O)c2ccccc2)Nc2ccccc21`, the growth was 123%.
Regarding `c1ccc(Nc2ccccn2)cc1`, the growth is 95.5%.
In the case of `COc1ccc(OC)c(Cn2cc3c(c2)-c2oncc2CC3)c1`, the growth is 68.9%.
`O=C1C(=O)c2ccccc2C(O)=C1CCCc1ccc(C2CCCC2)cc1`: the growth was 36.7%.
For the compound `CCCOC(=O)c1c(C)n(C)c2scc[n+]12`, the growth was 104%.
Turning to `COc1cc(-c2nc3c(c(C)nc4c3nnn4-c3ccccc3)c(=O)o2)cc(OC)c1OC`, the growth was 104%.
`COC(=O)Nc1nc2ccc(C(=O)c3ccccc3N(C)C3COC3)cc2[nH]1`: the growth is 59.5%.
As to `COc1cc(Cn2ccc3c2-c2oncc2CC3)cc(OC)c1`, the growth is 61.7%.
Regarding `c1ccc(Nc2ncc3c(n2)-c2cccn2CC3)cc1`, the growth was 90.8%.
Take `N=c1c2c(=O)n3c(nc2nc2sc4ccc(Cl)cc4n12)-c1ccccc1Sc1ccccc1-3`: the growth was 47%.
As for `NC(=O)CC(NC(=O)COc1ccc(Cl)cc1Cl)C(=O)O` (stereo not given), the growth was 103%.
Regarding `C=C(C)[C@@H]1CC[C@]2(COC(=O)c3ccccc3C(=O)O)CC[C@]3(C)[C@H](CC[C@@H]4[C@@]5(C)CCCNC(C)(C)[C@@H]5CC[C@]43C)[C@@H]12`, the growth is 65.6%.
Turning to `C/C=C(/C)C(=O)OC1C=C(CO)C(=O)C(OC(=O)/C(C)=C\C)C1C(C)C` (stereo not given), the growth was -88.8% (active).
Regarding `CC(=O)OC1CC2C3CCC4C[C@@H](NC(=O)C=C(C)C)CC[C@]4(C)C3CC[C@]2(C)[C@H]1C(C)N(C)C` (stereo not given in full), the growth was 48.4%.
Same read-out and setting: the figure for `CC(=O)/C(=C/c1ccc(-c2ccccc2)cc1)C(=O)c1ccccc1` is 103%.
